CBFb RUNX1 block: qHTS Assay for Compounds Blocking the Interaction Between CBF-beta and RUNX1 for the Treatment of Acute Myeloid Leukemia. Runt-related transcription factor 1 (Homo sapiens) + Core-binding factor subunit beta …. AlphaScreen CBFb-His/RUNX1-biotin binding, biochemical. Potency, µM (series often up to 59.8 µM), for inactives: at the highest dose activity, negative = inhibition, actives largely listed as inhibitors. 230,000 tested, under 10 active; note: % of control where 0% means no effect
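Read-out: AlphaScreen. Format: His-CBF-beta with biotinylated RUNX1 (30 nM each) preincubated 20 min, compound 15 min, Ni-chelate plus streptavidin beads 90 min; room temperature throughout.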
VDR inh: Inhibitors of the vitamin D receptor (VDR): qHTS; AID 504847, 2011; actives 0.93% (n = 400,000); Vitamin D3 receptor (Homo sapiens), P11473; VDR-SRC2-3 peptide fluorescence polarization, 2 h; Potency, µM, inactives show max response, negative = inhibition, actives largely listed as inhibitors; note: potency is the fitted concentration of half-maximal effect; % is set by controls: 0 for no effect and ±100 for the full control effect
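Fluorescence polarization assay measuring small-molecule disruption of VDR binding to the coregulator peptide SRC2-3. Compounds were pin-transferred (23 nl) into the reagent mix and incubated 2 h at room temperature before reading.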
hERG WT inh: qHTS for Inhibitors of KCHN2 3.1: Wildtype qHTS; actives 0.37% (n = 340,000); Voltage-gated inwardly rectifying potassium channel KCNH2 (Homo sapiens), Q12809; U2OS, BacMam KCNH2, thallium flux FluxOr; hits give low values; activity change, % at 1.84 µM;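 active = maximum activity change below -70%; inconclusive = maximum activity change between -70% and -50%; inactive = maximum activity change above -50%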; note: % is set by controls: 0 for no effect and ±100 for the full control effect
Target sequence (Q12809 whole entry, looked up): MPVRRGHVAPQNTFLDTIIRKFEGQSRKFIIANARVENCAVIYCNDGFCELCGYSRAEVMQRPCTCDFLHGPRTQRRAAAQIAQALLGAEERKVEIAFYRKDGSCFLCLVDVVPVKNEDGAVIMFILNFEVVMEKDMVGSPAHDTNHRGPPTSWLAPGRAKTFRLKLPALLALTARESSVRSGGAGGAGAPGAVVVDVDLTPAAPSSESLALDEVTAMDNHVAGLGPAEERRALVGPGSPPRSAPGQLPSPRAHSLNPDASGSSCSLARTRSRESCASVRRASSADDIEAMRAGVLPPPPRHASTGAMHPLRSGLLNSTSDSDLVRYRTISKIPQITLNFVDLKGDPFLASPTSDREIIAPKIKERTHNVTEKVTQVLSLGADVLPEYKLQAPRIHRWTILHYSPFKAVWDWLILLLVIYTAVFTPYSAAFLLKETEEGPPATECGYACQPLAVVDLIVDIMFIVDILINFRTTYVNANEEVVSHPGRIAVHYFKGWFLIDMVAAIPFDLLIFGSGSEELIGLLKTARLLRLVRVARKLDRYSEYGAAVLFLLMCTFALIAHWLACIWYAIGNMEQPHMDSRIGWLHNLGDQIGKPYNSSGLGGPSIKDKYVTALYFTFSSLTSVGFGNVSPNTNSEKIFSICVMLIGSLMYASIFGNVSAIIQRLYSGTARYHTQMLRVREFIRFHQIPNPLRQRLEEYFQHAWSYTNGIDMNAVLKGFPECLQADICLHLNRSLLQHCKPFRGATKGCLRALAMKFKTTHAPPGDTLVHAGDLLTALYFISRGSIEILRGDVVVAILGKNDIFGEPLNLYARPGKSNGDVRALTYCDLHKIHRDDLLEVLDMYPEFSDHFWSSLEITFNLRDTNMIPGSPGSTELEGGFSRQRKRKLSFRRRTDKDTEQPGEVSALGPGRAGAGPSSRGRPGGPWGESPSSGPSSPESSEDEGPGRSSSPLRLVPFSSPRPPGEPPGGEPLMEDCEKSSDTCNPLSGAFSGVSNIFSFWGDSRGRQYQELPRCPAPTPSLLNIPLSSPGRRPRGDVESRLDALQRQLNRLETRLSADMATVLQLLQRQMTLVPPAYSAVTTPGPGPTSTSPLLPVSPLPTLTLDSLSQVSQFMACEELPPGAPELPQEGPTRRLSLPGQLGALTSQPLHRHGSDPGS
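U2OS cells transduced with wild-type KCNH2 virus are loaded with FluxOr dye for 45 min, and thallium flux is measured in kinetic reads before and after stimulation buffer. Rate constants are normalized to DMSO controls.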
MBNL1-CUG inh: qHTS Assay for Inhibitors of MBNL1-poly(CUG) RNA binding; actives 0.036% (n = 280,000); Muscleblind-like protein 1 (Homo sapiens), Q9NR56; TR-FRET MBNL1-His/biotin-(CUG)12 binding, 665/545 ratio; Potency, µM (highest dose often 57.5 µM), for inactives: top-dose activity change, negative = inhibition, hits mostly inhibitors; active = well fitted inhibition curve with a large enough effect in the signal ratio, with a control signal flat, not every such curve was filed as active; inconclusive = small, poorly fitted or top-dose-only effect, or effect the other way, or a change in a side signal; inactive = no such curve, though single readings can be large or run the other way; the % refers to the signal ratio; note: potency is the fitted concentration of half-maximal effect; % is set by controls: 0 for no effect and ±100 for the full control effect
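Inhibition of protein-RNA binding appears as loss of TR-FRET between terbium anti-His antibody on MBNL1-His and streptavidin-XL665 on biotin-(CUG)12. Activity is normalized to buffer-only and uninhibited-complex controls.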
KCNH2 3.1 block: qHTS for Inhibitors of KCHN2 3.1: Mutant qHTS | Potassium voltage-gated channel subfamily H member 2, brain isoform KCNH2 3.1 (human) | U2OS KCNH2 3.1, thallium flux FluxOr; hits give low values | activity change, % (tested at about 1.8 µM) | actives 0.95% (n = 340,000) | AID 720553, 2013;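 active = maximum activity change below -70%; inconclusive = maximum activity change from -70% to -50%; inactive = maximum activity change above -50%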;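 note: thallium influx rate constant from kinetic fluorescence after stimulation buffer; % is set by controls: 0 for no effect and ±100 for the full control effect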
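Kinetic fluorescence (2 min after stimulation buffer) measures Tl+ influx through KCNH2 3.1 expressed by viral transduction in U2OS cells; the rate constant is normalized against DMSO controls serving as positive and negative references.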
PLK1 PBD inh: qHTS for Inhibitors of PLK1-PDB (polo-like kinase 1 - polo-box domain): Primary Screen; Potency, µM, without a hit: max response, negative = inhibition, actives largely listed as inhibitors; Plk1 PBD binding of FITC phosphopeptide, fluorescence polarization; AID 720504, 2013; Serine/threonine-protein kinase PLK1 (Homo sapiens), P53350; actives 2.8% (n = 360,000); note: potency is the fitted concentration of half-maximal effect; series mostly up to about 57 µM; % is set by controls: 0 for no effect and ±100 for the full control effect; nearly all actives have a fitted effect of over 65% in size
Starred values were filed as active, the others as inactive; i = inactive; ? = inconclusive; nt = no result shown; ! = repeats disagree; [ ] = another dose, or the depositor's remark. A selection: hits, their analogues and other compounds. The true share with any hit is near 3.8%. Unless noted, calls come from the whole dose curve; as a rule, active = well fitted curve in the direction sought with a large enough effect; inconclusive = small, poorly fitted or top-dose-only effect, or another doubt; inactive = no such curve, though single readings can be large; an effect the other way counts as inactive or inconclusive.

SMILES	CBFb RUNX1 block	VDR inh	hERG WT inh	MBNL1-CUG inh	KCNH2 3.1 block	PLK1 PBD inh
CCOC(=O)c1cccc(C2=C(CNC(=O)c3ccc([N+](=O)[O-])cc3)[C@H]3CC[C@@H](C2)N3Cc2ccccc2)c1	nt	nt	-76.0*	nt	-113.1*	3.4%
C=C[C@@H]1CN2CC[C@H]1C[C@H]2[C@H](O)c1ccnc2ccccc12	nt	0.9%	nt	nt	nt	nt
C=CCN1C(=O)/C(=C/c2ccc(N3CCOCC3)o2)C(=O)NC1=S	4.0%	-4.9%	-3.4	?	-2.0	77.7%
Nc1c(C(=O)NCCCc2ccccc2)c2nc3ccccc3nc2n1Cc1cccs1	12.2%	79.4µM*	-9.5	-1.5%	-1.6	-10.5%
CS(=O)(=O)c1ccc(C2=C(CNC(=O)c3ccncc3)[C@H]3CC[C@@H](C2)N3Cc2ccccc2)cc1	nt	nt	?	nt	-91.1*	-7.6%
CCCC(=O)O[C@@H]1[C@@H](C)[C@@]2(O)[C@@H](C=C(CO)C[C@@]3(O)C(=O)C(C)=C[C@@H]23)[C@@H]2C(C)(C)[C@]12OC(=O)CCC	3.8%	10.5%	nt	nt	nt	nt
COC1=CC2C3Cc4ccc(OC)c(O)c4[C@]2(CCN3C)CC1=O (stereo partly specified)	5.1%	2.2%	nt	nt	nt	nt
CCOc1ccc(N2C(=O)NC(=O)/C(=C\c3ccc(N4CCOCC4)cc3C)C2=O)cc1	-1.2%	?	i	?	-4.0	6.7µM*
COC(=O)[C@]1(C)CC[C@@]2(C)CC[C@@]3(C)C4=CCc5c(cc(O)c(O)c5C)[C@]4(C)CC[C@@]3(C)C2C1 (stereo partly specified)	nt	28.2µM*	nt	nt	nt	nt
COC1=C[C@H]2[C@H]3Cc4ccc(OC)c(O)c4[C@@]2(CCN3C)CC1=O	9.4%[21.7 µM]	nt	nt	nt	nt	nt
C=C(Cl)Cl	-9.3%[21.7 µM]	nt	nt	nt	nt	nt
O=C1NC(=S)NC(=O)C1Cc1ccccc1	nt	?	-13.5	nt	7.9	?
CCCCCCCC(=O)Cl	15.7%[21.7 µM]	nt	nt	nt	nt	nt
CCOP(=O)(OCC)OCC	7.0%[21.7 µM]	13.9%	-10.3	nt	-10.9	-13.7%
Oc1cc2c(cc1O)[C@H]1c3ccccc3CN[C@H]1CC2	2.7%	-15.9%	nt	nt	nt	nt
COc1ccc(N2C(=O)CC(N3CCC(n4c(=O)[nH]c5ccccc54)CC3)C2=O)cc1 (stereo unspecified)	-4.2%	-0.2%	2.0	1.5%	6.9	-5.7%
Cc1cccc2c3c(ccc12)C1=C(C(=O)C3=O)[C@@H](C)CO1	-22.4%	20µM*	nt	nt	nt	nt
C/C(O)=C(/C#N)C(=O)Nc1cc(Br)ccc1Br	-4.9%[21.7 µM]	-28.0%	nt	nt	nt	nt
CN=C=S	19.8%[21.7 µM]	nt	nt	nt	nt	nt
O=C1C=CC(=O)c2c(O)cccc21	nt	39.8µM*	nt	nt	nt	nt
O=C(NCC1=C(c2cccc3ccccc23)C[C@@H]2CC[C@H]1N2Cc1ccco1)c1cccs1	nt	nt	?	nt	-108.7*	8.0%
COc1c(C=C2C(=O)NC(=O)NC2=O)c(CCN(C)C(=O)c2ccccc2)cc2c1OCO2	nt	?	-0.2	3.0%	-2.6	26.7µM*
C[N+](C)(C)CC#CCOC(=O)Nc1cccc(Cl)c1	11.6%	50.1µM*!	5.6	nt	9.9	-13.2%
O=NN(c1ccccc1)c1ccccc1	-5.5%[21.7 µM]	nt	nt	nt	nt	nt
OC(c1ccc(Cl)cc1)(c1cncnc1)c1ccccc1Cl (stereo unspecified)	5.4%	?	nt	nt	nt	nt
SMILES	CBFb RUNX1 block	VDR inh	hERG WT inh	MBNL1-CUG inh	KCNH2 3.1 block	PLK1 PBD inh
O=C(O)Cn1cc(/C=C2\C(=O)NC(=O)N(c3ccc(F)cc3)C2=O)c2ccccc21	nt	nt	nt	-18.1%	nt	nt
Cc1cc(/C=C2/C(=O)NC(=O)N(Cc3ccco3)C2=O)c(C)n1-c1ccccc1	?	-5.0%	2.0	4.8%	1.2	?
CCCCn1c(N)c(C(=O)NCc2cccs2)c2nc3ccccc3nc21	?	89.1µM*	21.5	23.8%	-4.2	-10.4%
O=C(O)c1ccccc1SSc1ccccc1C(=O)O	nt	?	2.3	1.4%	8.4	11.9µM*
CCOP(=O)(CCP(=O)(OCC)OCC)OCC.C[CH2][Sn]([Cl])([Cl])[CH2]C	nt	?	37.0	nt	-4.0	8.44µM*
COc1ccc(N2C(=O)NC(=O)/C(=C/c3ccc(N4CCOCC4)cc3)C2=O)cc1	-0.2%	nt	nt	nt	nt	nt
Clc1cccc(C2NCc3ccccc3-n3cccc32)c1 (stereo unspecified)	4.7%	-9.1%	-2.7	-5.0%	6.6	29.9µM*
Oc1ccc2c3c1O[C@H]1c4c(c5ccccc5n4Cc4ccccc4)C[C@@]4(O)C(C2)N(CC2CC2)CC[C@]314	1.6%	?	nt	nt	nt	nt
C[CH2][Hg][S]c1ccccc1C(=O)O	17.0%	79.4µM*	1.1	nt	-3.0	2.67µM*
Nc1c(C(=O)NCc2ccco2)c2nc3ccccc3nc2n1Cc1ccc(F)cc1	29.0%	-8.8%	-6.7	14.7%	0.4	26.7µM*
O=C1NS(=O)c2cc([N+](=O)[O-])cc([N+](=O)[O-])c21 (stereo unspecified)	?	?	-2.7	?	5.7	23.8µM*
CCN(CC)c1ccc(/C=C2\C(=O)NC(=S)N(C)C2=O)o1	6.4%	7.6%	26.6	?	12.5	91.5%
CC(=O)N1CC2CC(C1)c1cccc(=O)n1C2 (stereo unspecified)	7.2%[21.7 µM]	nt	nt	nt	nt	nt
NC(=O)CSc1nc2cc(S(=O)(=O)N3CCOCC3)ccc2o1	nt	?	3.4	nt	-15.7	11.9µM*
CS(=O)(=O)c1ccc(C2=C(CNC(=O)c3nccs3)[C@H]3CC[C@@H](C2)N3CCOc2ccccc2)cc1	nt	nt	?	nt	-78.2*	-15.1%
CS(=O)(=O)c1ccc(C2=C(CNC(=O)c3cccs3)[C@H]3CC[C@@H](C2)N3CCOc2ccccc2)cc1	nt	nt	-102.7*	nt	-93.9*	2.1%
CS(=O)c1ccc(-c2nc(-c3ccc(F)cc3)c(-c3ccncc3)[nH]2)cc1 (stereo unspecified)	-0.6%	?	nt	nt	nt	nt
Cc1o[nH]c(=O)c1C[C@H](N)C(=O)O	2.5%	15.4%	nt	nt	nt	nt
CCC1(O)C(=O)OCc2c1cc1n(c2=O)Cc2cc3cc(O)ccc3nc2-1 (stereo unspecified)	nt	-24.2%	2.1	nt	17.5	11.9µM*
O=C1NC(=S)N(c2ccc(Br)cc2)C(=O)/C1=C/N1CCN(C(=O)c2ccco2)CC1	-5.4%	?	6.4	30.0%	7.1	?
O=C(Nc1cccc(C(=O)Nc2cc(C(=O)Nc3ccc([S+](=O)([O-])[O-])c4cc([S+](=O)([O-])[O-])cc(SOOO)c34)ccc2F)c1)Nc1cccc(C(=O)Nc2cc(C(=O)Nc3ccc([S+](=O)([O-])[O-])c4cc([S+](=O)([O-])[O-])cc([S+](=O)([O-])[O-])c34)ccc2F)c1	nt	39.8µM*	nt	nt	nt	nt
CCCc1cc2c(n1CCO)C(C)C1CN(C(=O)c3ccccc3)C(C)(C(=O)OC)C21 (stereo unspecified)	13.9%	nt	nt	nt	nt	nt
